Laboratory results reported in the supplement of paper PMC5662767.
Structures can show the parent of a compound that is named as a salt.

system: Drosophila S2 cl14 SmoIP sensor cells; test: normalized SmoIP GFP fluorescence (untreated unstimulated = 0%, untreated Hh-stimulated = 100%); higher = more Smo activation sensor fluorescence; conditions: stimulation: Hh conditioned medium (+Hh); compound concentration: 2 uM; 24 h
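Further: flow cytometry read-out as median GFP intensity of gated cells, compounds added 30 min before Hh-conditioned or mock medium, mock-treated cells serving as unstimulated baseline.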

Row | Compound | normalized SmoIP GFP fluorescence [%]
1 | CC(C)n1c(/C=C/[C@@H](O)C[C@@H](O)CC(=O)O)c(-c2ccc(F)cc2)c2ccccc21 [Fluvastatin-Sodium(Lescol] | 78.2
2 | CCNC(=O)Nc1ccc(-c2nc3c(c(N4CCOC[C@@H]4C)n2)CCN(C2COC2)C3)cc1 | 93.3
3 | Cn1cc(-c2ccc3nnc(C(F)(F)c4ccc5ncccc5c4)n3n2)cn1 | 96.1
4 | CNC(=O)c1ccc(N2C(=S)N(c3cnc(C#N)c(C(F)(F)F)c3)C(=O)C23CCC3)cc1F | 105
5 | COc1ccccc1N1CCN(CCN(C(=O)C2CCCCC2)c2ccccn2)CC1 | 125
6 | NC(=O)c1ncn([C@@H]2O[C@H](CO)[C@@H](O)[C@H]2O)c1N [Acadesine] | 127
7 | COc1ccc2cccc(CCNC(C)=O)c2c1 [Agomelatine] | 102
8 | C[C@@H]1C(=O)O[C@H]2C[C@@]34[C@H]5C[C@@H](C(C)(C)C)[C@]36[C@@H](OC(=O)[C@@H]6O)O[C@@]4(C(=O)O5)[C@]21O [ginkgolide-a] | 99.5
9 | CC(C)(O)[C@H]1CC[C@@](C)([C@H]2[C@@H](O)C[C@@]3(C)[C@@H]4C[C@H](O[C@@H]5O[C@H](CO)[C@@H](O)[C@H](O)[C@H]5O)[C@H]5C(C)(C)[C@@H](O[C@@H]6OC[C@@H](O)[C@H](O)[C@H]6O)CC[C@@]56C[C@@]46CC[C@]23C)O1 [astragaloside-a] | 120
10 | CC(C)(C)c1cnc(CSc2cnc(NC(=O)C3CCNCC3)s2)o1 | 131
11 | CC[C@H](CO)Nc1nc(NCc2ccccc2)c2ncn(C(C)C)c2n1 [Roscovitine] | 121
12 | CC(=O)Oc1cc2c(s1)CCN(C(C(=O)C1CC1)c1ccccc1F)C2 (centres undefined) [Prasugrel] | 107
13 | CN(C)CCN(Cc1ccccc1)c1ccccn1 [tripelennamine-hydrochloride] | 112
14 | OC[C@@H](O)CN1CCN(c2ccccc2)CC1 [levodropropizine] | 94.5
15 | Nc1ncnc2c1c(-c1cnc3[nH]ccc3c1)nn2C1CCCC1 | 50.6
16 | C/C=C1\[C@H]2C=C(C)C[C@]1(N)c1ccc(=O)[nH]c1C2 [(-)-Huperzine-A] | 139
17 | CC(C)(C)c1cc(NC(=O)Nc2ccc(-c3cn4c(n3)sc3cc(OCCN5CCOCC5)ccc34)cc2)no1 | 110
18 | CNCc1ccc(C)c(NC(=O)c2ccc(Nc3nc(-c4ccccc4)c4ccccc4n3)cc2)c1 | 124
19 | Cn1cnc2c(F)c(Nc3ccc(Br)cc3F)c(C(=O)NOCCO)cc21 | 138
20 | CCCC(C)NC(=O)c1ccc(Cl)c(Cl)c1 (centres undefined) | 95.2
21 | C[S+]([O-])c1ccc(-c2nc(-c3ccc(F)cc3)c(-c3ccncc3)[nH]2)cc1 (centres undefined) | 119
22 | CCN1CCCC1CNC(=O)c1cc(S(=O)(=O)CC)c(N)cc1OC (centres undefined) [Amisulpride] | 111
23 | CC1CCN(CC[C@H]2CCCN2S(=O)(=O)c2cccc(O)c2)CC1 | 108
24 | CO[C@H]1C[C@@H]2CC[C@@H](C)[C@@](O)(O2)C(=O)C(=O)N2CCCC[C@H]2C(=O)O[C@H]([C@H](C)C[C@@H]2CC[C@@H](OC(=O)C(C)(CO)CO)[C@H](OC)C2)CC(=O)[C@H](C)/C=C(\C)[C@@H](O)[C@@H](OC)C(=O)[C@H](C)C[C@H](C)/C=C/C=C/C=C/1C [Temsirolimus] | 56.5
